For 40 compounds, growth results are on record in PubChem BioAssay (NCI).

The panel holds about 83,000 compounds, 20% with a hit somewhere; the sample as a whole holds those more often.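 Activity criterion: percent growth below 10, measured after cells in 96-well plates were exposed to a single compound concentration for 48 hours.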 The source made the active and inactive calls.

The subject of this experiment is NCI-H322M lung. Kind of experiment: NCI-60 one-dose screen, 48 h (100 = growth as untreated, 0 = no growth, -100 = all killed). As to conditions: 10 µM unless noted.
With `COc1ccc2ncccc2c1Cc1c(OC)ccc2ncccc12`, the growth is 96.6% (inactive). Then `COc1cc(C2CC(C3C(=O)N(C)C(=O)N(C)C3=O)=NN2c2cc(Cl)cc(Cl)c2)cc(OC)c1OC` (stereo not given), with 104% (inactive); and `Cc1sc2nc(NCc3ccccc3)[nH]c(=O)c2c1C`, with 91.3% (inactive). Then `Cc1cc2c(cc1C)[n+](Cc1ccc3ccccc3n1)cn2Cc1ccc2ccccc2n1`, with 36% (inactive); and `COc1cc(/C=C2\CN(S(=O)(=O)c3ccc(C)cc3)C/C(=C\c3cc(CN4CCOCC4)c(O)c(OC)c3)C2=O)cc(CN2CCOCC2)c1O`, with -15.6% (active). `O=C1NCCc2c1noc2-c1ccccc1`: the growth was 101% (inactive). For `C[C@]12CCC(=O)C=C1CC[C@H]1[C@@H]3C[C@@H](O)[C@](O)(C(=O)CO)[C@@]3(C)C[C@H](O)[C@@]12F` the value was 128% (inactive); for `C/C(=C\CCc1ccsc1)CC/C=C(\C)CCCN1CCSCC1`, 78.3% (inactive); for `COC(=O)Nc1ccc2ccc3c(NC(=O)OC)ccc4ccc1c2c43` (tested in a mixture with another compound), 65% (inactive).

For the compound `O=C(Nc1nc2c(C(F)(F)F)cccc2s1)c1cc(Cl)ccc1O`, the growth is 4.87% (active). Then `COc1cc(C2=NN(C=O)C(c3cccc(Nc4ccnc5cc(Cl)ccc45)c3)C2)cc(OC)c1OC` (stereo not given), with 91.1% (inactive); and `COc1cccc(-c2nc(-c3ccc(N)cc3)co2)c1`, with 102% (inactive). For `C[C@@H]1[C@H]2[C@H](C=C3[C@@H]4CC[C@H]5Cc6nc7c(nc6C[C@]5(C)[C@H]4C[C@@H](O)[C@@]32C)C[C@@H]2CC[C@H]3C4=C[C@@H]5O[C@@]6(CC[C@](C)(CO)O6)[C@@H](C)[C@@]5(O)[C@@]4(C)[C@H](O)C[C@@H]3[C@@]2(C)C7)O[C@]12CCC(C)(C)O2` the value was 27.8% (inactive); for `O=C(CNC(=O)c1cccc2ccccc12)Nc1ccccc1Oc1cccc(O)c1`, 45.1% [5 µM] (inactive). Then `CCN(CC)CCNCC(=O)Oc1ccc(/C=C/C(=O)CC(=O)/C=C/c2ccc(OC(=O)CNCCN(CC)CC)c(OC)c2)cc1OC`, with 55.4% (inactive).

Take `COc1ccc(-c2cc(-c3nnc(SCC(=O)Nc4ccc(C(C)=O)cc4)n3-c3ccccc3)c3ccccc3n2)cc1OC`: the growth is 102% (inactive). For `COc1ccc2c(c1)[n+](=O)c(C(=O)/C=C/c1cc(OC)c(OC)c(OC)c1)c(C)n2[O-]` the value was 81.3% (inactive). For `COc1ccc(-c2nc3sc4c(c3c(=O)[nH]2)CCCCCC4)cc1` the value was 74.4% (inactive); for `CC(=O)Nc1c(Cl)cc2c(c1Cl)Cc1cc([N+](=O)[O-])ccc1-2`, 94.9% (inactive). Then `CCN(CC)CCCCCCCNc1c2ccc(Cl)cc2nc2ccc(OC)cc12`, with -35% (active). In the case of `COc1cc(/C=C/c2cc(/C=C/c3ccc(O)c(OC)c3)n(C(=O)c3ccc(Cl)cc3)n2)ccc1O`, the growth is 28.5% (inactive).

Regarding `Cc1n(Cc2ccc3ccccc3c2)c2ccccc2[n+]1Cc1ccc2ccccc2c1`, the growth was 9.37% (active).

Turning to `CCn1cnc(C[C@H](NC(=O)[C@H](CCCCNC(=O)Nc2cc(C(F)(F)F)cc(C(F)(F)F)c2)NC(=O)Nc2cc(C(F)(F)F)cc(C(F)(F)F)c2)C(=O)OC)c1`, the growth was 5.23% [100 µM] (active). Then `O=C(Nc1cccc(-n2cc(-c3ccncc3)c(-c3cc(O)cc(Cl)c3)n2)c1)Nc1ccc(Cl)c(Cl)c1`, with 19.5% (inactive); and `Oc1ccc(/C=N/Nc2nc3ccccc3s2)c(O)c1`, with 11.9% (inactive). For `Cc1csc(C#Cc2cncc(O)c2)n1` the value was 113% (inactive); for `COc1cc(/C=C/C(=O)CC(=O)/C=C/c2ccc(OC(=O)CCNC34CC5CC(CC(C5)C3)C4)c(OC)c2)ccc1OC(=O)CCNC12CC3CC(CC(C3)C1)C2`, 63.4% (inactive).

In the case of `N/C(=N\C(N)=N\c1nc2ccccc2s1)c1ccnc(Cl)c1`, the growth was 70.1% (inactive). Regarding `COc1ccc(NS(=O)(=O)N2CCCCC2)cc1`, the growth was 102% (inactive).

Consider `C=C1CCC2C(C)(COC(=O)CC)C(OC(=O)CC)CCC2(C)C1C/C=C1/C(=O)OCC1OC(=O)CC` (stereo not given), for which the growth was 75.6% (inactive).

Take `Cc1[nH]ccc2cc3nc4ccccc4c3cc12`: the growth was 19.2% (inactive). For `CC(C)=CCCC(C)c1ccc(C)c2c1OCN(CC1CCNCC1)C2` (stereo not given), the growth is 99.1% (inactive). Then `COc1ccc2c(c1)sc1nc(-c3ccc(N(C)C)cc3)cn12`, with 98.2% (inactive); and `COc1cc(/C=C/C(=O)C(C(=O)/C=C/c2ccc(OC(=O)CCNc3nnc(C)s3)c(OC)c2)C(=O)CCNc2nnc(C)s2)ccc1OC(=O)CCNc1nnc(C)s1`, with 42.1% (inactive); and `O=C(O)c1ccc2cccnc2c1O`, with 12.4% (inactive). For `CC[C@@H](c1ccc(O)c(O)c1)[C@@H](CC)c1ccc(O)c(O)c1` the value was 97% (inactive); for `Cc1ccc(NC(=O)c2sc3nc4c(cc3c2N)C(=O)CCC4)cc1`, 55.8% (inactive). For `CCOC(=O)/C=C1/SC(=Nc2ccc(C#N)cc2)N(Cc2ccco2)C1=O` the value was 95.5% (inactive); for `COP(=O)(OC)C(c1ccc(O)cc1)(c1ccc(O)cc1)c1ccc(O)cc1`, 103% (inactive). With `COc1ccccc1-n1c(-c2ccc(O)cc2C)cn2c3c(=O)[nH]c(=O)n(C)c3nc12`, the growth is 113% (inactive).
